Data on five compounds can be found in PubChem BioAssay.

Assay [1] in a line: rapamycin-like changes in RPL19A-GFP expression – cell-based, S. cerevisiae, multiplex flow cytometry, primary screen (AID 1862; in the data active = percent of DMSO control GFP below about 86%;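 note: lower values mimic rapamycin by blocking the RPL19A rise seen in DMSO cells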). Conditions: S. cerevisiae RPL19A-GFP strain, flow cytometry fluorescence, 3 h; at 10 µM; stronger effect = lower value. Background: A flow cytometer gives signals particle by particle.
Assay [2] can be described thus: TOR pathway GLN3 branch reporter MEP2-GFP changes – S. cerevisiae, multiplex flow cytometry, primary screen (AID 1867;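 active = GFP response, as percent of the DMSO control, above the screen-wide mean plus 3 SD, about 139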;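 note: median GFP channel fluorescence of barcode-gated MEP2-GFP cells measured by flow cytometry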). Conditions: S. cerevisiae MEP2-GFP strain, 3 h, at 10 µM, stronger effect = higher value, 100% means same as DMSO wells.
Assay [3] in a line: TOR pathway RTG branch CIT2 reporter changes – S. cerevisiae, GFP fusion, multiplex flow cytometry, primary screen (AID 1870;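 active = percent response above a set limit, the screen-wide mean plus 3 SD, cut at about 130% in these data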;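 note: barcoded CIT2-GFP strain pooled with four other GFP strains with rapamycin as positive control; median GFP fluorescence per well over plate mean of DMSO wells so 100% = DMSO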). Particulars: S. cerevisiae CIT2-GFP expression, 3 h, at 10 µM, stronger effect = higher value.
A short description of assay [4]: TOR pathway LAP4-GFP level changes – S. cerevisiae, multiplex flow cytometry, primary screen (AID 1873;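 active = GFP signal, as percent of the solvent control, above the screen mean plus 3 SD, about 149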). Conditions: S. cerevisiae LAP4-GFP expression, 3 h, at 10 µM, stronger effect = higher value.
A short description of assay [5]: reduced mouse 2C T cell binding to pMHC/ICAM-1 vesicles – MLPCN validation set, flow cytometry, LFA-1/ICAM-1 modulator project, pilot screen (AID 2523;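 active = response below a set limit, under 55% cells CD8-positive and vesicle-bound, and CD8 cells' 90th-percentile brightness under 279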;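 for vesicle binding response: mean PE anti-B7-1 fluorescence of CD8+ cells relative to row control; 100% = QL9-loaded vesicles with DMSO vehicle in the same plate row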). Conditions: 2C mouse CD8+ T cells, at 7 µM, stronger effect = lower value; double positive events: measured here: CD8+/vesicle+ event percentage.
Assay [6] deals with Integrin beta-1 (Homo sapiens) + Integrin alpha-4 (Homo sapiens) (UniProt P13612+P05556). Put plainly: alpha4beta1 integrin LIBS antibody binding reduction – U937 cells, HUTS-21 mAb, flow cytometry, validation set, VLA-4 allosteric modulator project, pilot screen (AID 2674;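 active = inhibition above 50%, about 3 SD of the validation set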;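 note: antibody binding induced by the VLA-4 ligand LDV present at three times its Kd; 0% = LDV ligand with antibody and no compound and 100% = antibody without LDV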). Conditions: HUTS-21 LIBS mAb binding, at 6.7 µM, stronger effect = higher value, binding induced by LDV ligand.
Sequence of Integrin beta-1 (Homo sapiens) + Integrin alpha-4 (Homo sapiens) (P05556 whole entry, looked up): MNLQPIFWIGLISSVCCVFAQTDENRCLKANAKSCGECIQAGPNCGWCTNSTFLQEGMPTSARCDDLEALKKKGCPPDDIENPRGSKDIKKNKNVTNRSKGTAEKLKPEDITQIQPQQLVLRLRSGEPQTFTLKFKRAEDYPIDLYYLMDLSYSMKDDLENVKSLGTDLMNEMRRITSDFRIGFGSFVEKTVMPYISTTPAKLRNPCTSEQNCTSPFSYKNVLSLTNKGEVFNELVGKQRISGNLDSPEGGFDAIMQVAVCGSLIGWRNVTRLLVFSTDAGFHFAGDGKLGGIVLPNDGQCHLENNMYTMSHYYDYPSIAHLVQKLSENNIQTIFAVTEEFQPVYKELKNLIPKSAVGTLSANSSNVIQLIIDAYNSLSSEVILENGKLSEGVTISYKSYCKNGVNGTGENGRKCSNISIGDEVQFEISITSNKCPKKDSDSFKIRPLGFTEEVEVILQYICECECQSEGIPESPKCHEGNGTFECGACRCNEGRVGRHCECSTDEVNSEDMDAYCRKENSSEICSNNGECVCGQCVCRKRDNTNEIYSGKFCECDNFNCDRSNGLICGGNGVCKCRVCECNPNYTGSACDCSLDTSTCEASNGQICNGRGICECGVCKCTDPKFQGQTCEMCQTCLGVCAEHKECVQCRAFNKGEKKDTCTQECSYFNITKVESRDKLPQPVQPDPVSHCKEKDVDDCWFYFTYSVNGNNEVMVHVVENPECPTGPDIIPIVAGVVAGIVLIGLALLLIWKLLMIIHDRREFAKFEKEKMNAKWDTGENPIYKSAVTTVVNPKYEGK
Sequence of Integrin beta-1 (Homo sapiens) + Integrin alpha-4 (Homo sapiens) (P13612 whole entry, looked up): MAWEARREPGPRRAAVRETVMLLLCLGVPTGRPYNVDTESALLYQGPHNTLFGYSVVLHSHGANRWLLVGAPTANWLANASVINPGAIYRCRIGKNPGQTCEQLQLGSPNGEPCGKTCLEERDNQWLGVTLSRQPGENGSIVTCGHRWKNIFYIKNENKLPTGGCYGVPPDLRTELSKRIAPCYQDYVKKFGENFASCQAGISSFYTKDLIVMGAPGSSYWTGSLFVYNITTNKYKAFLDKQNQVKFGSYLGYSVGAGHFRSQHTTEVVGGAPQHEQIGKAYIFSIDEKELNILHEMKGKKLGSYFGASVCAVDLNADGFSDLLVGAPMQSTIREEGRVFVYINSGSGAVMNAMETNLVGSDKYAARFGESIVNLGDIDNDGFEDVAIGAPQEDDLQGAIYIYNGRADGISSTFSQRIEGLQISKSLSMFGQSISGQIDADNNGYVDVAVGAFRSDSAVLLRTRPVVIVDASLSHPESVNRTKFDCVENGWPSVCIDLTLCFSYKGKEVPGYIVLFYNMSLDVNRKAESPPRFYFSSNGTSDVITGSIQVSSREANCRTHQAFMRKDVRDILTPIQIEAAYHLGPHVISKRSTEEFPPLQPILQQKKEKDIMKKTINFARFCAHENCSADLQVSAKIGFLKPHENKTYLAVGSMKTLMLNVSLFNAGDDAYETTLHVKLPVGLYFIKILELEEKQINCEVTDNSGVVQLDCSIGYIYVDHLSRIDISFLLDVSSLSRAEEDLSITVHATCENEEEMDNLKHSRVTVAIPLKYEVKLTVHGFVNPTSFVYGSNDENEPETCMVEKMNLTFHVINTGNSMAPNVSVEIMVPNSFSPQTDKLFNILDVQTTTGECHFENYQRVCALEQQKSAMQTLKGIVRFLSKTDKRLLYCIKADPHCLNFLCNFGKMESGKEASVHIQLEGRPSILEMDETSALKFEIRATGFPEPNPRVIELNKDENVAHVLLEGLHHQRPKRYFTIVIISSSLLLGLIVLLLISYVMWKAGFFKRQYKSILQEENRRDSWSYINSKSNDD
Assay [7] is described as follows: calorie-restriction mimetic ROS inhibitors, yeast – validation compound set, pilot screen (AID 2706;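 active = superoxide response below 65% of plate, a cut near 3 SD across the whole screen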;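 note: yeast exposed to compound for one week at 30 degrees C before staining; 100% = mean of all compound wells on the same plate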). Conditions: S. cerevisiae aging, superoxide DHE fluorescence; at 10 µM, stronger effect = lower value.
Assay [8] has as its target Beta-adrenergic receptor kinase 1 (Homo sapiens) (UniProt P25098). In words: GRK2 binders displacing RNA aptamer, biochemical, validation, human GRK2, bead flow cytometry (AID 488806;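 active = aptamer binding inhibition above 30%, about 3 SD of noise from non-fluorescent compounds; inactive = inhibition at or below 30%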). Conditions: bead-bound GRK2, FAM-aptamer displacement, at 10 µM, stronger effect = higher value.
Assay [9] concerns the target Beta-2 adrenergic receptor (Homo sapiens) (UniProt P07550). In words: agonist-induced loss of surface beta2AR – cell-based, FAP fluorogen, flow cytometry, validation set, pilot screen (AID 504459;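 active = percent response above 42, roughly 3 SD of non-fluorescent test compounds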;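 note: agonist-driven loss of surface beta2AR via internalization measured by FAP dye flow cytometry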). Conditions: Am2.2-beta2AR cells, at 10 µM, stronger effect = higher value.
For assay [10], the target named is AP-2 complex subunit beta (Homo sapiens) (UniProt P63010). Put plainly: beta-arrestin/AP2 interaction blockers – biochemical, validation set, GST-AP2 beads, flow cytometry, pilot screen (AID 504541).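 Note: AP2 carries R879A mutation and is captured from E. coli lysate; bead-bound FITC arrestin peptide fluorescence measuring arrestin peptide binding to AP2; 0% = DMSO wells and 100% = excess unlabeled arrestin peptide control.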 Particulars: FITC arrestin peptide, at 10 µM, stronger effect = higher value, AP2 beta2 appendage fragment, R879A mutant.
Sequence of AP-2 complex subunit beta (Homo sapiens) (P63010 whole entry, looked up, the tested form may be a part, one chain of several): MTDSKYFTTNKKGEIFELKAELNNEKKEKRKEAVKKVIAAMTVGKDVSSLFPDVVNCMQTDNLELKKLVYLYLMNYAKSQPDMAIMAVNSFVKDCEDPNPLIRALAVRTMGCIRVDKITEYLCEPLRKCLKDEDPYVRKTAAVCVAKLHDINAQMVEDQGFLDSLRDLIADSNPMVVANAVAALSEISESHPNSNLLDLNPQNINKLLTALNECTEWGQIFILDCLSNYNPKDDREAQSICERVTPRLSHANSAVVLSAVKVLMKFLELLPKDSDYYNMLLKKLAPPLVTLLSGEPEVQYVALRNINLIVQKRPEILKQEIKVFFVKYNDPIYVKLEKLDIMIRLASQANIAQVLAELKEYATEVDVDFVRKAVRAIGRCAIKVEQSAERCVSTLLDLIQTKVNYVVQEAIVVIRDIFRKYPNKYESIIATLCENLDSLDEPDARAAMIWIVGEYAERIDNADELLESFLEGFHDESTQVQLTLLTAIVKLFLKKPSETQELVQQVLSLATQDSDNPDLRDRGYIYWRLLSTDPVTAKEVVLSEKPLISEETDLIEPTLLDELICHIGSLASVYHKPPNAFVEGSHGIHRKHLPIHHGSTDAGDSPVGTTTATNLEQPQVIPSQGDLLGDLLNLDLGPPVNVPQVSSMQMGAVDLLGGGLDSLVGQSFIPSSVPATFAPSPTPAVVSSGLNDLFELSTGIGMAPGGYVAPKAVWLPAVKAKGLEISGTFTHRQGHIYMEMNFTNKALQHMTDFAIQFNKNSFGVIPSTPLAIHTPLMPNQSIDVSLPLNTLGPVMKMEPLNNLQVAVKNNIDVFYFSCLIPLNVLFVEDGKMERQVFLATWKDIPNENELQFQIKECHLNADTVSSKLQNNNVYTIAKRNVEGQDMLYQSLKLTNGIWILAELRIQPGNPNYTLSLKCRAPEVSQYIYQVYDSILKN
Assay [11] can be described thus: cytosolic pH regulators acting via V-ATPase – S. cerevisiae, pHLuorin, HTS validation (AID 504600; in the data active = response above about 15%;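 note: plate controls were DMSO for no effect and reference compound for full effect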). Conditions: V-ATPase proton transport, at 10 µM, stronger effect = higher value.
Assay [12] concerns anti-desmoglein-3 scFv antibody binding to human DSG3. Put plainly: blockers of pathogenic pemphigus antibody–desmoglein-3 binding – biochemical, validation compound set, bead-based, flow cytometry, pilot screen (AID 588368;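 active = binding below the plate cutoff, the plate median minus 3 SD, with a reading above zero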;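 note: signal is the median channel fluorescence of bead-bound GFP antibody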). Conditions: Protein G beads, DSG3-Fc, scFv-GFP binding, at 10 µM, stronger effect = lower value.
Assay [13] can be described thus: Nile Red efflux blockade in pump-expressing yeast – validation compound set, multiplex, phenotypic, pilot screen (AID 588506;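 active = efflux inhibition above 0.42, the validation set average plus 4 SD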;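 note: Nile Red retained in cells so higher fluorescence means more efflux inhibition; 0 = negative control wells and 1 = enniatin B 25 µM full block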). Particulars: S. cerevisiae pump-expressing triplex, Nile Red efflux flow cytometry; at 10 µM; stronger effect = higher value; the pumps come from Candida albicans.
The target in assay [14] is ATP-binding cassette sub-family B member 6 (Homo sapiens) (UniProt Q9NP58). In words: blockers of ABCB6-driven porphyrin uptake – K562-ABCB6 cells, flow cytometry, validation set, pilot screen (AID 588550;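 active = inhibition above the screen-wide mean plus 3 SD, about 51%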;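 note: 0% = DMSO wells and 100% = benzethonium chloride 70 µM positive control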). Particulars: K562-ABCB6 porphyrin accumulation, 1 h, at 10 µM, stronger effect = higher value.
Sequence of ATP-binding cassette sub-family B member 6 (Homo sapiens) (Q9NP58 whole entry, looked up): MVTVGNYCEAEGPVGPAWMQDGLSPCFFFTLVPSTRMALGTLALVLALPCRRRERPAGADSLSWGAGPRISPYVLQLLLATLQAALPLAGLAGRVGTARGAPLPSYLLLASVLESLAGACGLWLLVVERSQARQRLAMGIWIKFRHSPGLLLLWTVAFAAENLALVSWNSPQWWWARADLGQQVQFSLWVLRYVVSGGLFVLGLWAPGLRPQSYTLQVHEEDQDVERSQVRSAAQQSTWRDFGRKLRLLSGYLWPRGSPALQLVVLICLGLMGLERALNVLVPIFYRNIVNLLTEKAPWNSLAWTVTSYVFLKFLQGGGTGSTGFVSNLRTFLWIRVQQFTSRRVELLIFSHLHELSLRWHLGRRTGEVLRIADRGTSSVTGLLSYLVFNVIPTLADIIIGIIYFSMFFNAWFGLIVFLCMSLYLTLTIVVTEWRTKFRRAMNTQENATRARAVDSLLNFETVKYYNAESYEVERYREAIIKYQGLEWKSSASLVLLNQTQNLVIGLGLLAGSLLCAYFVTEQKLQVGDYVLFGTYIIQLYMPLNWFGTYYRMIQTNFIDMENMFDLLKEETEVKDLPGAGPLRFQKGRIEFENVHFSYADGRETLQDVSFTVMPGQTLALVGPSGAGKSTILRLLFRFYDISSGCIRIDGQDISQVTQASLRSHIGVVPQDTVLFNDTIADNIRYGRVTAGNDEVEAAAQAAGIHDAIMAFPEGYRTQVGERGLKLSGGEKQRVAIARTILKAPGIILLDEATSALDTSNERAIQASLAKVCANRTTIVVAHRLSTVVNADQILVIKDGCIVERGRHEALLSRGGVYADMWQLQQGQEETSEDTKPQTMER
Assay [15] can be described thus: AML differentiation inducers, ER-HoxA9 marrow cells – cell-based, GFP/MAC1 double positive, flow cytometry, validation set, primary screen (AID 588685;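 active = differentiation response of at least 50%, scaled between solvent and reference control, from cells with both markers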;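 note: compound exposure lasts four days before antibody staining and flow analysis; 0% = DMSO wells and 100% = 5 µM fulvestrant positive control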). Conditions: stronger effect = higher value, normalized: vehicle 0, fulvestrant 100.
Assay [16] in a line: yeast AGP1-GFP level changes, GLN3 branch – cell-based, multiplex flow cytometry, S. cerevisiae, primary screen (AID 1887;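 active = GFP signal above the screen-wide mean plus 3 SD, that is over about 124.5% of the solvent control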;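 note: AGP1-GFP fusion strain of S. cerevisiae within a five-strain barcoded multiplex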). Conditions: 3 h, at 10 µM, stronger effect = higher value.

SMILES strings stand for the structures. Results filed as inconclusive are left out. The source made the active and inactive calls.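 Rule for the calls, unless noted: active = inhibition above 54%, about 3 SD of non-fluorescent compounds; inactive = the rest.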

Sequence of Beta-2 adrenergic receptor (Homo sapiens) (P07550 whole entry, looked up): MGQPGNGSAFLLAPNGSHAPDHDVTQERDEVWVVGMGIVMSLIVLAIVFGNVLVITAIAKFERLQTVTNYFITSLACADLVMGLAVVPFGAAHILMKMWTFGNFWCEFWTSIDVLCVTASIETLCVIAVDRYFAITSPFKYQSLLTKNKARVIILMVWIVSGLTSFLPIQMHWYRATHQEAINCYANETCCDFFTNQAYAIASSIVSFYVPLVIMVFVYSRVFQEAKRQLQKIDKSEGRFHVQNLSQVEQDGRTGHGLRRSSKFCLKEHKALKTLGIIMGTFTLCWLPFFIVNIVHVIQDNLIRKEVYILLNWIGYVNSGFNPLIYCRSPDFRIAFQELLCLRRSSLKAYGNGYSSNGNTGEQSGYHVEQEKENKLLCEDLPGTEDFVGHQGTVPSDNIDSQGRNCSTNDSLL
Sequence of Beta-adrenergic receptor kinase 1 (Homo sapiens) (P25098 whole entry, looked up): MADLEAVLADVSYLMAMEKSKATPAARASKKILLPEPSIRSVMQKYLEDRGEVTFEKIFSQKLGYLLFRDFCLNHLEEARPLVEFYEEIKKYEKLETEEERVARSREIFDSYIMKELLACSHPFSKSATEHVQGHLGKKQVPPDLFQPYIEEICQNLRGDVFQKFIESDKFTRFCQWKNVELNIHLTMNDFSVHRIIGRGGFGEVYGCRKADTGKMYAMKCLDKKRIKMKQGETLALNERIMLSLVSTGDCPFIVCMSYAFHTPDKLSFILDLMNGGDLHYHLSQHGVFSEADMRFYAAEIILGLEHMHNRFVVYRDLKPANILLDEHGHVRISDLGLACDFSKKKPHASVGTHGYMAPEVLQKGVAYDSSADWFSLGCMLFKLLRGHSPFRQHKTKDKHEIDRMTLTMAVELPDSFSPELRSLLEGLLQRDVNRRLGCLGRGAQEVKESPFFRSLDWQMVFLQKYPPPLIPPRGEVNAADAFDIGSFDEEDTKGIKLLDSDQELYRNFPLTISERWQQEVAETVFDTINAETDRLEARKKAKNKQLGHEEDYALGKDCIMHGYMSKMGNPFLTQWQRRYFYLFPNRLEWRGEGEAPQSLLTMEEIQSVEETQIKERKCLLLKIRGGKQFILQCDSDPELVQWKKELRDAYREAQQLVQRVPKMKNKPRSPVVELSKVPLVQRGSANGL

By inhibition is commonly meant the relative decrease from the control value, in per cent. For `COc1cc(C2C(C(=O)c3ccc(C)o3)=C(O)C(=O)N2Cc2cccnc2)ccc1O` (stereo not given), in [1], the percent of DMSO control GFP was 102% (inactive). Further, the GFP response vs DMSO in assay [2] is 119% (inactive); in assay [4], 81.4% (inactive). Besides, in assay [3], the percent response of DMSO control is 106% (inactive). In assay [5], this compound returned a double positive events of 68.3%. For the same compound, the vesicle binding response in assay [5] is 171% (inactive). In addition, the inhibition in [6] was 2.58% (inactive); in assay [10] it was -5.82% (inactive); in assay [14], 9% (inactive). Moreover, the superoxide response (% of plate) in [7] was 110% (inactive). In addition, in [8], the aptamer binding inhibition is 2% (inactive). Besides, the response in assay [9] was -8.26% (inactive); in [11], 4.05% (inactive). The binding (% of control) in assay [12] was 99.4% (inactive). For the same compound, the efflux inhibition (fraction of control) in assay [13] was 0.34 (inactive). Besides, the differentiation response in [15] is -0.82% (inactive).
Turning to `COc1ccc(Cc2nc(-c3ccc(Br)cc3)no2)cc1`, the percent of DMSO control GFP in assay [1] is 100% (inactive). Further, the GFP response vs DMSO in [2] is 103% (inactive); in [4], 95.3% (inactive). For the same compound, the percent response of DMSO control in assay [3] was 101% (inactive). In addition, the GFP response, % of DMSO in assay [16] is 102% (inactive). In [5], this compound came in with a double positive events of 40%. The figures for the inhibition in assay [6], in assay [10] and in [14] were -12.9% (inactive), 58.9% (active) and -4% (inactive), respectively. For the same compound, the superoxide response (% of plate) in assay [7] was 117% (inactive). Moreover, the aptamer binding inhibition in assay [8] is -1% (inactive). Also, the response in assay [9] is -5.31% (inactive); in assay [11] it was -2.85% (inactive). Further, in assay [12], the binding (% of control) was 99.3% (inactive). In addition, the efflux inhibition (fraction of control) in assay [13] was 0.14 (inactive). For the same compound, the differentiation response in assay [15] was 48.1% (inactive).
`CCCNC(=O)NS(=O)(=O)c1ccc(Cl)cc1`: in assay [1], the percent of DMSO control GFP was 98.2% (inactive). The GFP response vs DMSO in [2] is 104% (inactive); in assay [4], 101% (inactive). Moreover, the percent response of DMSO control in assay [3] was 97.1% (inactive). In addition, the GFP response, % of DMSO in [16] is 103% (inactive). In assay [5], this compound gave a double positive events of 48%. Also, the results for the inhibition in assay [6], in [10] and in assay [14] were 1.12% (inactive), 11.1% (inactive) and 2% (inactive), respectively. Besides, the superoxide response (% of plate) in assay [7] is 99.1% (inactive). Further, in [8], the aptamer binding inhibition was 2% (inactive). Moreover, the response in assay [9] was -4.85% (inactive); in assay [11], -3.28% (inactive). The binding (% of control) in assay [12] was 102% (inactive). The efflux inhibition (fraction of control) in [13] was -0.02 (inactive). In addition, the differentiation response in assay [15] was 8.02% (inactive).
For `O=c1n(CCCN2CCN(c3cccc(Cl)c3)CC2)nc2ccccn12`, the percent of DMSO control GFP in assay [1] is 91.5% (inactive). Moreover, the GFP response vs DMSO in assay [2] is 112% (inactive); in assay [4], 75.9% (inactive). In addition, the percent response of DMSO control in assay [3] was 106% (inactive). For the same compound, the GFP response, % of DMSO in [16] is 92.4% (inactive). In [5], this compound gave a double positive events of 69.6%. In addition, the inhibition in [6] is 1.61% (inactive); in assay [10], -2.13% (inactive); in assay [14] it was 11% (inactive). The superoxide response (% of plate) in assay [7] is 102% (inactive). The aptamer binding inhibition in [8] is 2% (inactive). Also, the figures for the response in assay [9] and in assay [11] were 2.3% (inactive) and 1.41% (inactive), respectively. In assay [12], the binding (% of control) was 102% (inactive). Further, the efflux inhibition (fraction of control) in [13] is -0.2 (inactive). In addition, in assay [15], the differentiation response is 5.73% (inactive).
On to `Cc1ccc(S(=O)(=O)Nc2ccc(S(=O)(=O)Nc3cc(C)nc(C)n3)cc2)cc1`, for which, in assay [1], the percent of DMSO control GFP was 91.1% (inactive). Further, the GFP response vs DMSO was 120% (inactive) in assay [2] and 78.1% (inactive) in assay [4]. The percent response of DMSO control in [3] was 108% (inactive). Moreover, the double positive events in assay [5] is 76%. The vesicle binding response in assay [5] was 256% (inactive). The inhibition in assay [6] was 23.9% (inactive); in [10], -0.21% (inactive); in assay [14] it was 6% (inactive). For the same compound, in assay [7], the superoxide response (% of plate) is 89.7% (inactive). Moreover, the aptamer binding inhibition in assay [8] is 0% (inactive). Moreover, the response in [9] was 1.77% (inactive); in [11], 15% (inactive). The binding (% of control) in assay [12] was 101% (inactive). In assay [13], the efflux inhibition (fraction of control) was -0.35 (inactive). Moreover, the differentiation response in assay [15] was 26.2% (inactive).
